What is called AC50 is the concentration at which the activity in the assay is half-maximal.

Consider 40 compounds from PubChem BioAssay (EPA / NIEHS).

Calls of active or inactive are those of the source. The calls were made as follows: active = hit-call score of the fitted dose curve at least 0.9, where 1 is the maximum; inactive = score below 0.9.

The assay in a line: ATG_GLI_CIS: Attagene CIS-FACTORIAL HepG2 Assay for human Zinc Finger Protein GLI1 (AID 2282945). The following applies: HepG2, Attagene cis-factorial reporter mRNA, GLI element; actives raise or lower the signal. On the procedure: ATG_CIS is a cell-based, multiplexed-readout assay that uses HepG2, a human liver cell line, with measurements taken at 24 hours after chemical dosing in a 24-well plate.ATG_GLI_CIS is one of 52 assay component(s) measured or calculated from the ATG_CIS assay. It is designed to make measurements of mRNA induction, a form of inducible reporter, as detected with fluorescence intensity signals by Reverse transcription polymerase chain reaction (RT-PCR) and Capillary electrophoresis technology.Data from the assay component ATG_GLI_CIS was analyzed into 1 assay endpoint. This assay endpoint, ATG_GLI_CIS, was analyzed with bidirectional fitting relative to DMSO as the negative control and baseline of activity. Using a type of inducible reporter, measures of mRNA for gain or loss-of-signal activity can be used to understand the reporter gene at the transcription factor-level as they relate to the gene GLI1. Furthermore, this assay endpoint can be referred to as a primary readout, because this assay has produced multiple assay endpoints where this one serves a reporter gene function. To generalize the intended target to other relatable targets, this assay endpoint is annotated to the dna binding intended target family, where the subfamily is zinc finger.
Human liver HepG2 cells are transiently transfected with multiple reporter transcription units (MRTUs) in 6-well plates using FuGene 6 reagent (Roche; 3 ml FuGene/1 mg DNA). The MRTU constructs are regulated by a cis-regulating element (promoter). […] A major difference between the CIS and TRANS system is that in CIS activities of endogenous TFs are measured, whereas the TRANS assay evaluates changes in activities of exogenous, chimeric NR-Gal4 proteins. […] At the end of 24 hour incubation, total RNA was isolated using TriZol reagent (Invitrogen). The isolated RNA is then reverse-transcribed using oligo(dT) primer and Mo-MLV reverse transcriptase (Invitrogen) with DNAse I (Ambion) treatment for 30 min. The one-tenth of the produced cDNA was amplified by PCR using Taq DNA polymerase (Invitrogen) and two reporter sequence-specific primers. The PCR products were fluorescently labeled by primer extension with 6-arboxyfluorescein (6-FAM) 5'-labeled reporter sequence-specific primer (2 min at 95 C, 20 s at 68 C and 10 min at 72 C) and these products were digested with 5U of HpaI (New England Biolabs) for 2h at 37 C. The fragments were purified using Qiaquick PCR columns (Qiagen), analyzed on an ABI 3130xL genetic analyzer (Applied Biosystems) with peak positions identified by using a set of X-rhodamine (ROX)-labeled MapMarker1000 molecular weight standards (BioVentures). The raw capillary electrophoresis data was processed using Attagraph software (Attagene).
With `Brc1ccc(Oc2ccc(Br)cc2)cc1`, the call was inactive. The same measure, in the same setting: with `O=C(C1CCCCC1)N1CC(=O)N2CCc3ccccc3C2C1` (stereo not given) the entry was “inactive”. On the same count and under the same terms, with `COC(=O)/C=C\C(=O)OC` the entry was “inactive”; with `NC(=O)c1ccc([N+](=O)[O-])cc1Cl`, “inactive”. Still for that read-out and setting: with `CC/C=C/CCO` the entry was “inactive”; with `CCCc1c(OCCCCc2nn[nH]n2)ccc(C(C)=O)c1O`, “inactive”. Regarding `O=C(O)Cc1c[nH]c2ccccc12`, the compound was classed as inactive.

`CC1=NN(c2cc(Cl)c(S(=O)(=O)O)cc2Cl)C(=O)C1N=Nc1ccc(S(=O)(=O)O)cc1` (stereo not given): the compound was classed as inactive. The same measure, in the same setting: with `c1ccc(CNc2ncnc3nc[nH]c23)cc1` the entry was “inactive”. The same measure, in the same setting: with `Cc1cc(-n2nc3ccc(Cl)cc3n2)c(O)c(C(C)(C)C)c1` the entry was “inactive”; with `Nc1ccc(S(=O)(=O)Nc2cnc3ccccc3n2)cc1`, “inactive”. The same measure, in the same setting: with `O=C(O)c1nc(Cl)c(Cl)c(Cl)c1Cl` the entry was “inactive”; with `CC(C)(Oc1ccc(Cl)cc1)C(=O)O`, “inactive”; with `CC(O)(P(=O)(O)O)P(=O)(O)O`, “inactive”. On to `CCOC(=O)c1ccccc1`, for which the compound was called inactive.

With `CCCC[N+]1(C)CCCC1`, the outcome was inactive. Consider `NC(=O)c1ccc(N)cc1`, for which the compound was called inactive.

With `Cc1cccnc1`, the result was inactive. Same read-out and setting: with `CO[Si](CCCNCCN)(OC)OC` the entry was “inactive”. On to `CCCCCCCCCCCCCCCCCC[N+](C)(C)C`, for which the AC50 is 43.6 µM (active). With `COc1ccccc1OCC(O)CO` (stereo not given), the call was inactive. Still for that read-out and setting: with `CC/C=C\CC/C=C/C(OCC)OCC` the entry was “inactive”; with `O=C(Oc1ccccc1)c1ccccc1`, “inactive”; with `CCCOCCC`, “inactive”. Still for that read-out and setting: with `O=[N+]([O-])c1ccc2nc[nH]c2c1` the entry was “inactive”; with `COCCCN`, “inactive”. Same read-out and setting: with `O=C(O)c1cc(Cl)cc(Cl)c1O` the entry was “inactive”. Regarding `C=CN1CCCCCC1=O`, the outcome was inactive. Consider `Oc1ccc(Cl)cc1C1CCCC1`, for which the AC50 was 43.1 µM (active).

In the case of `O=C(O)/C=C\C(=O)O`, the compound was called inactive. On the same count and under the same terms, with `O=C(O)c1ccccc1C(=O)O` the entry was “inactive”; with `C[Si](C)(C)O[Si](C)(C)O[Si](C)(C)C`, “inactive”; with `CC1=CCCC(C)(C)C12CCC(C)O2` (stereo not given), “inactive”.

For the compound `Cc1cc(O)cc(C)c1Cl`, the call was inactive. Still for that read-out and setting: with `O=C1CCCCCCCCCCCCCC1` the entry was “inactive”. Same read-out and setting: with `CC/C=C\CCO` the entry was “inactive”; with `COC(=O)CCSCCC(=O)OC`, “inactive”; with `CC[N+](CC)(CC(=O)Nc1c(C)cccc1C)Cc1ccccc1` (tested in a mixture with another compound), “inactive”. On to `CN(C)CCC(c1ccc(Cl)cc1)c1ccccn1` (stereo not given), for which the compound was called inactive. On the same count and under the same terms, with `C=C(C)C(=O)OCC1CCCO1` (stereo not given) the entry was “inactive”.
